Results published in PubChem BioAssay (EPA / NIEHS).
Records with an inconclusive call do not appear. The source made the active and inactive calls. The calls were made as follows: active = hit-call score of the fitted dose curve at least 0.9, where 1 is the maximum; inconclusive = response in the unintended direction; inactive = score below 0.9.

target: Androgen receptor (Homo sapiens) (UniProt P10275); assay: ATG_AR_TRANS: Attagene TRANS-FACTORIAL HepG2 Assay for human Androgen Receptor (AR) (AID 2282973); details: HepG2 Attagene TRANS-FACTORIAL AR reporter transcription
Sequence (P10275 whole entry, looked up, the tested form may be a part): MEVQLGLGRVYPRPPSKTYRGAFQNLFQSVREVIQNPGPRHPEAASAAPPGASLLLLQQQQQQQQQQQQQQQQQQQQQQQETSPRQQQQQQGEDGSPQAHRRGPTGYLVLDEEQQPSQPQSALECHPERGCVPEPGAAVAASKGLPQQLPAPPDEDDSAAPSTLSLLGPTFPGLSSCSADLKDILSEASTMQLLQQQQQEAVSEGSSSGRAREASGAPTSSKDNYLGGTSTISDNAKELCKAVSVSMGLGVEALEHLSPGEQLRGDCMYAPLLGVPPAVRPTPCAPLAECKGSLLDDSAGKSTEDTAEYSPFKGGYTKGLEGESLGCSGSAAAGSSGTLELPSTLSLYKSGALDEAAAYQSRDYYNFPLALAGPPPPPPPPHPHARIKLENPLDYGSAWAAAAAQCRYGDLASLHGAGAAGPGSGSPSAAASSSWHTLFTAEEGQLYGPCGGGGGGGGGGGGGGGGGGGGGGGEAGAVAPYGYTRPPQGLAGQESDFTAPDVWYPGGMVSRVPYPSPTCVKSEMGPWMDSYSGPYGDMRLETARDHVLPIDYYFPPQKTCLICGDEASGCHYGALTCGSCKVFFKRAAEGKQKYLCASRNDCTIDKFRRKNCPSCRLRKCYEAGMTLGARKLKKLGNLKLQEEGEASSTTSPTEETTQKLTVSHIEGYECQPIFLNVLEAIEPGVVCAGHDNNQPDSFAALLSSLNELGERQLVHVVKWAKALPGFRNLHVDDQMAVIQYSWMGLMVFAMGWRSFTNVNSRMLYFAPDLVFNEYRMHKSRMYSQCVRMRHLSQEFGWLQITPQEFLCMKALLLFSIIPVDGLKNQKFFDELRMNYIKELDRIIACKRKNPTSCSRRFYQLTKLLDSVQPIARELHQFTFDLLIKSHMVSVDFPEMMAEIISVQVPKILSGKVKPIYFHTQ
How it was run: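 Chimeric nuclear receptor–Gal4 activity was assessed in human HepG2 hepatocytes after 24 h chemical dosing. Induced reporter mRNA was detected via labelled RT-PCR fragments on capillary electrophoresis, and gain of signal was analysed against DMSO.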

outcome, inactive:
C=C(C)C1CC=C(C)C(=O)C1 (stereo not given)
CC(CO)c1ccccc1 (stereo not given)
COc1cc(/C=C/C(=O)CC(=O)/C=C/c2ccc(O)c(OC)c2)ccc1O
CC=C(C)C(C)=O
CCc1cccc(CC)c1NC(=O)C(=O)O
OCCNCc1ccccc1
COC(=O)c1cccnc1
Cc1ccc(C)c(OCCCC(C)(C)C(=O)O)c1
C=C(C)C(=O)OCC(F)(F)C(F)(F)C(F)(F)C(F)F
O=C(Cl)c1ccc(Cl)cc1Cl
O=C(c1ccccc1)c1ccc(Cl)cc1
CCCCCCS
CC(O)COc1ccccc1 (stereo not given)
FC(F)(F)N1C(F)(F)C(F)(F)OC(F)(F)C1(F)F
CO[Si](CCCNCCN)(OC)OC
CC(C)CCCCCCc1ccc(OCCOCCO)cc1
COC(=O)c1cccc(C)c1S(=O)(=O)NC(=O)Nc1nc(OCC(F)(F)F)nc(N(C)C)n1
NCCNc1cccc2ccccc12
COc1ccc(C(=O)c2ccccc2)c(O)c1
CC=CC(=O)OCC(C)C
BrCc1cccc(Oc2ccccc2)c1
CCCC/C=C/C=C\C=O
COc1ccc(O)cc1
C=CCOCC(O)CCl (stereo not given)
CCOC(=O)OC(=O)OCC
CN(C)CCOc1ccc(/C(=C(/CCCl)c2ccccc2)c2ccccc2)cc1
NCC(F)(F)C(F)(F)C(F)(F)C(F)(F)C(F)(F)C(F)(F)C(F)(F)C(F)(F)F
CCN=c1cc2oc3cc(NCC)c(C)cc3c(-c3ccccc3C(=O)OCC)c-2cc1C
CCc1cccc(C)c1N
C=C(C)[C@@H]1CCC2=CCC[C@@H](C)[C@]2(C)C1
CC=C(C)C=CC=C(C)C
CC(C)CC(=O)CC(C)CC(C)C (stereo not given)
C=COCCCC
C=CCOCC(CO)(CO)CO
CC(=O)c1ccc[nH]1
CC(c1cc2ccccc2s1)N(O)C(N)=O (stereo not given)
O=C[C@H](O)[C@H](O)[C@H](O)CO
CC1(C)[C@H](C=C(Cl)Cl)[C@H]1C(=O)OCc1cccc(Oc2ccccc2)c1
O=C1C=CC(=O)N1c1ccccc1
C=C(C)C(=O)OCCOC(=O)C(=C)C
